Test results: PubChem BioAssay

Experiment: S. cerevisiae RM11-1a growth modifiers, primary screen, strain RM11-1a, OD600, basal, 24 h (AID 1177);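 also: cultures grown under basal conditions with no added stressor; test concentration not given here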
Settings: OD600, 24 h, higher = more signal, called active from +8 up or from −8 down

z-score, inactive:
O=C1OCCC=C[C@H]2OC34C=CCN(Cn5nnc6ccccc65)C(=O)[C@H]3N(CCCCCCO)C(=O)[C@@H]4C12 (stereo not given in full) 0.587
O=C1C[C@@](C(=O)NCCN2CCOCC2)(c2ccc([N+](=O)[O-])cc2)[C@@H](c2ccc(CO)cc2I)N1C1CCCCC1 -1.19
NC(=O)N1C(=O)C2C(C1=O)C1C=C(CCCO)C2C(c2cccs2)N1Cc1cccc(OC(F)(F)F)c1 (stereo not given) 0.199
C=C(/C(=C/C[C@H](OC(C)=O)c1ccccc1OCCO)c1cc(C(=O)OC)ccc1OC)C(C)C -0.0703
CCCC[C@@H](O)C1=C(COc2ccccc2)C[C@H]2C(=O)N(C)C(=O)[C@H]2[C@H]1CO -3.3
O=C1NC(=O)C2C1C=CC(C(O)c1cccc3ccccc13)N2Nc1ccc(Cl)cc1Cl (stereo not given) 0.981
COc1ccc(-c2cc3c(c(CCc4ccccc4)n2)[Si](C(C)C)(C(C)C)OC3)cn1 0.817
COC(=O)[C@@]1(Cc2ccc(F)cc2)[C@H]2c3cc(C(=O)N4CCCC4)n(CCc4ccc(O)c(O)c4)c3C[C@H]2CN1C(=O)c1ccccc1 1.78
CC1=C[C@@]2(CO)C(=O)[C@]3(CO3)[C@@H]1[C@H]1[C@]2(C)C=C(CO)C(=O)[C@]12CO2 -0.813
O=C(NCC(F)(F)F)[C@@H]1c2ccccc2C(=O)N(Cc2ccc(OC(F)(F)F)cc2)[C@H]1c1ccc(CO)cc1 0.0971
COC(=O)Cn1c(C(=O)N(C)C)cc2c1C[C@H]1CN(C(=O)c3ccccc3)[C@@](Cc3ccc(F)cc3)(C(=O)OC)[C@@H]21 1.34
COc1ccc([Si](C)(C)[C@H]2[C@H](CC(=O)N(CCO)Cc3ccccc3)O[C@@]3(C(=O)N(Cc4cccc(N5CCOC5=O)c4)c4ccccc43)[C@@H]2C)cc1 2.36
COCCCNC(=O)[C@]1(CCS(=O)(=O)c2ccccc2)N=C(c2ccc(OCCCO)cc2)O[C@@H]1c1ccccc1CN=[N+]=[N-] 1.62
[N-]=[N+]=Nc1ccccc1C[C@]1(C(N)=O)N=C(c2ccc(OCCCO)cc2)O[C@H]1c1ccccc1N=[N+]=[N-] -0.315
C#CCN([C@@H](Cc1ccc(O)cc1)C(=O)OC)[C@@H](/C=C/C1CC1)[C@H](O)Cc1ccccc1 -0.136
CN(C)c1ccc(C(O)C2C=CC3C(=O)N(c4ccccc4)C(=O)C3N2Nc2ccc([N+](=O)[O-])cc2)cc1 (stereo not given) 0.706
NCCCCCCNC(=O)[C@@H]1C[C@@H]2C(=O)N[C@@H](CCCCN)C(=O)N2[C@@H]1c1cccc(OCCO)c1 0.58
CCOC(=O)C1=CC[C@@H](c2ccc(OCc3ccccc3)c(OC)c2)N(S(=O)(=O)c2ccc(C)cc2)[C@H]1c1ccc(SC)cc1 -0.759
COC(=O)[C@@]1(Cc2ccccc2)[C@H]2c3cc(C(=O)N(C)C)n(Cc4c(CO)[nH]cc(C)c4=O)c3C[C@H]2CN1C(=O)c1ccccc1 1.24
CN1C(=O)C2C=CC(C(O)COCc3ccccc3)N(N(c3ccccc3)c3ccccc3)C2C1=O (stereo not given) 0.591
CCC[C@@H]1C[C@@]1(CCC)[C@@H](NC(=O)OCc1ccccc1)c1ccc(-c2ccccc2)cc1 0.259
COCCOC(=O)N1C(=O)[C@@]2(c3cc(C#CC4=CCCCC4)ccc31)[C@H](c1ccc(OCCO)cc1)N1[C@H](c3ccccc3)[C@H](c3ccccc3)OC(=O)[C@H]1[C@@H]2C(=O)NC[C@H](O)c1ccccc1 2.83
C=C(CCCC)/C(=C/C[C@@H](OC(=O)c1ccncc1)c1ccccc1OCCO)c1cnc2ccccc2c1 -0.592
CC1CC/C=C\[C@H]2OC34C=CCN(C(C)C)C(=O)[C@H]3N(CCCCCCO)C(=O)[C@@H]4C2C(=O)O1 (stereo not given in full) -0.908
O=C1C2C=CC(C(O)c3ccc(Br)cc3)N(Nc3ccccc3F)C2C(=O)N1c1ccccc1 (stereo not given) -1.17
COC(=O)[C@@]1(Cc2ccc(OC)cc2)[C@H]2c3cc(C(=O)N4CCCC4)n(Cc4cccc5ccccc45)c3C[C@H]2CN1C(=O)c1ccccc1 1.08
CCOC(=O)C1CCCCN1 (stereo not given) 0.0958
COc1ccc([Si](C)(C)[C@H]2[C@H](CCn3cc([C@H](O)c4ccccc4)nn3)O[C@@]3(C(=O)N(Cc4ccc(N5C(=O)c6cccc7cccc5c67)cc4)c4ccccc43)[C@@H]2C)cc1 1.26
[N-]=[N+]=NCc1ccccc1C[C@@]1(C(=O)N2CCOCC2)N=C(c2ccc(OCCCO)cc2)O[C@@H]1c1ccccc1 -0.0165
COC(=O)C(CC#Cc1ccc2c(c1)[C@]1(C(=O)N2)[C@H](C(=O)N2CCN(c3ncccn3)CC2)[C@H]2C(=O)O[C@H](c3ccccc3)[C@H](c3ccccc3)N2[C@@H]1c1ccc(OCCO)cc1)C(=O)OC 3.84
[N-]=[N+]=Nc1ccccc1[C@@H]1OC(c2ccc(OCCCO)cc2)=N[C@]1(Cc1ccccc1)C(=O)NCC(O)CO (stereo not given in full) 1.06
CCCC[C@@H]1C[C@H]1[C@@H](NC(=O)c1cccs1)c1ccc(C(F)(F)F)cc1 1.83
COC(=O)[C@@]1(Cc2ccc(OC)cc2)[C@H]2c3cc(C(=O)N(C)C)n(CCO)c3C[C@H]2CN1C(=O)c1ccccc1 -0.562
CCOC(=O)C[C@H]1[C@H](OC(=O)Cc2ccc3c(c2)OCO3)[C@@H](NC(=O)CC(C)C)c2cc(OCCCO)ccc2N1C(=O)Cc1ccc(OC)cc1 -1.73
O=C1NC(=O)C2C1C=CC(C(O)c1ccco1)N2Nc1ccccn1 (stereo not given) 0.254
